The record followed here is PubChem BioAssay.

This assay is described as follows: basal HepG2 mitochondrial membrane potential changes, profiling panel, cell-based, JC-1 fluorescence, 24 h, 100 nL compound (AID 1167). Also: test concentration not given here. The following applies: higher = more signal.
Consider `Cc1ccc(S(=O)(=O)N2[C@@H](c3ccccc3)C(C(=O)O)=C[C@H]2C(C)(C)C)cc1`, for which the z-score was -0.747.
The same measure for `C=C1C(=O)C=C2CN(C(=O)c3ccccc3)[C@@](Cc3ccc(F)cc3)(C(=O)OC)[C@@H]12`: -3.92; for `COC(=O)[C@@]1(Cc2ccc(F)cc2)[C@H]2c3cc(C(=O)N4CCCC4)n(CCc4c[nH]c5cc(F)ccc45)c3C[C@H]2CN1C(=O)c1ccccc1`: 2.18; for `CCCCN1CC=CC23O[C@@H]4C=CCCOC(=O)C4[C@H]2C(=O)N(CCO)[C@@H]3C1=O` (stereo not given in full): -0.508.
In turn, `Cc1ccc(S[C@]2(C(=O)NC3CC3)CC(=O)N(C3Cc4ccccc4C3)[C@@H]2c2ccc(CO)cc2I)cc1` registered a z-score of -0.24.
The result for `C=CCOC(=O)[C@H]1[C@@H]2C(=O)O[C@@H](c3ccccc3)[C@@H](c3ccccc3)N2[C@@H](c2ccc(OCCOC(=O)[C@H]3C[C@H]4C(=O)NCC(=O)N4[C@H]3c3cccc(OCCO)c3)cc2)[C@]12C(=O)Nc1ccc(I)cc12` reads -0.777.
Consider `CC1(C)OB(/C=C\CC(OC(=O)c2ccncc2)c2ccccc2)OC1(C)C` (stereo not given), for which the z-score was -1.27.
On to `CC[C@@H](O[Si](C#C[Si](C(C)C)(C(C)C)C(C)C)(C(C)C)C(C)C)c1cn([C@H](CO)Cc2ccccc2)nn1`, for which the z-score came out at 0.74.
The molecule `C=C[C@H](OC)[C@@H](O)c1ccc(OC)c(O)c1` yielded a z-score of 1.26.
The same measure for `CC(C)(C)OC(=O)CC[C@@]1(C(N)=O)N=C(c2ccc(OCCCO)cc2)O[C@@H]1c1ccccc1CN=[N+]=[N-]`: -1.08; for `COCCOC(=O)N1C(=O)[C@@]2(c3cc(C#CCNC(N)=O)ccc31)[C@H](c1ccc(O)cc1)N1[C@H](c3ccccc3)[C@H](c3ccccc3)OC(=O)[C@H]1[C@@H]2C(=O)N1CCc2cc(OC)c(OC)cc2C1`: -1.82.
The molecule `COc1cc2c(cc1O)C(C)N(Cc1sc3ccccc3c1Cl)CC2` (stereo not given) gave a z-score of -1.08.
`COCCOC(=O)N1C(=O)[C@@]2(c3cc(C#CCC(C(=O)OC)C(=O)OC)ccc31)[C@H](C(N)=O)[C@H]1C(=O)O[C@H](c3ccccc3)[C@H](c3ccccc3)N1[C@@H]2c1ccccc1OCCO` had a z-score of 0.142.
The same measure for `C[C@H]1C2[C@H](Cc3ccccc3)NC(=O)[C@]23C(=O)N[C@@H](Cc2ccccc2)C(=O)N2CCC[C@H]2C(=O)NC/C=C/CC/C=C/C3[C@@H]2O[C@]12C` (stereo not given in full): 1.11; for `C[C@@]1([C@@H](NS(=O)(=O)c2cccc3cccnc23)c2ccc(-c3ccccc3)cc2)C[C@H]1C1CCCCC1`: -1.46; for `COc1ccc(CCNC(=O)[C@@H]2c3ccccc3C(=O)N(Cc3cc(F)cc(C(F)(F)F)c3)[C@H]2c2ccc(CO)cc2)cc1`: 1.98.
The same measure for `C=CC[C@H](O)c1ccc(O)c(F)c1`: -0.737; for `CC(C)N1CC=CC23O[C@@H]4/C=C\CCCOC(=O)C4[C@H]2C(=O)N(C(C)CO)[C@@H]3C1=O` (stereo not given in full): 0.412; for `C=CCOC(=O)[C@@H]1[C@H]2C(=O)O[C@H](c3ccccc3)[C@H](c3ccccc3)N2[C@H](c2ccc(OCCOC(=O)[C@H]3C[C@H]4C(=O)N[C@@H](CCCCN(C)C)C(=O)N4[C@H]3c3cccc(OCCO)c3)cc2)[C@@]12C(=O)Nc1ccccc12`: -1.29.
The molecule `COCCOC(=O)N1C(=O)[C@@]2(c3cc(C#CC4=CCCCC4)ccc31)[C@H](C(=O)N1CCCCCCC1)[C@H]1C(=O)O[C@H](c3ccccc3)[C@H](c3ccccc3)N1[C@@H]2c1ccccc1OCCO` returned a z-score of 0.0436.
`CCCCCN1CC=CC23O[C@@H]4/C=C\CCCOC(=O)C4[C@H]2C(=O)N(CCO)[C@@H]3C1=O` (stereo not given in full) yielded a z-score of -0.242.
With `CC(C)N1C(=O)[C@@]2(Cc3ccccc31)c1ccccc1C(=O)N(Cc1ccccc1)[C@H]2c1ccc(CO)cc1`, the z-score was -0.0756.
The result for `C=C(CC1([C@@H](NP(=O)(c2ccccc2)c2ccccc2)[C@H]2C[C@@H]2CCCC)CC1)c1cccc(OC)c1` reads -1.28; that for `CC[C@@H](O[Si](C#C[Si](C(C)C)(C(C)C)C(C)C)(C(C)C)C(C)C)c1cn(Cc2cccc(Cl)c2)nn1`, 0.0106; that for `COCCCNC(=O)[C@]1(Cc2ccccc2CN=[N+]=[N-])N=C(c2ccc(OCCCO)cc2)O[C@@H]1c1ccccc1N=[N+]=[N-]`, 1.27.
The molecule `COc1ccc([Si](C)(C)[C@H]2[C@H](CC(=O)N(CCO)Cc3ccccc3)O[C@@]3(C(=O)N(Cc4cccc(N5CCCCC5=O)c4)c4ccccc43)[C@@H]2C)cc1` gave a z-score of 0.553.
`C=C(/C=C\CNS(=O)(=O)c1ccc(C)cc1)[C@H](O)[C@H]1CCCN1S(=O)(=O)c1ccccc1[N+](=O)[O-]` came in with a z-score of -3.05.
The same measure for `[N-]=[N+]=NCc1ccccc1[C@H]1OC(c2ccc(OCCCO)cc2)=N[C@@]1(Cc1ccccc1N=[N+]=[N-])C(N)=O`: -0.255.
`C=CCN1C(=O)[C@@]2(O[C@@H](CCO)[C@H]([Si](C)(C)c3ccc(OC)cc3)[C@H]2C)c2cc(N3CCCCC3=O)ccc21` came in with a z-score of -1.44.
The result for `Cc1ccc(S[C@]2(C(=O)NCc3ccccc3)CC(=O)N(Cc3ccccc3C(F)(F)F)[C@@H]2c2ccc(CO)cc2I)cc1` reads -0.741; that for `C=C[C@H](C)[C@@H](OC(=O)Nc1ccc(SC)cc1)c1ccc(OCCO)cc1`, -3.37.
Molecule `CN(C)C(=O)[C@]1(CCS(=O)(=O)c2ccccc2)N=C(c2ccc(OCCCO)cc2)O[C@@H]1c1ccccc1CN=[N+]=[N-]` yielded a z-score of -0.12.
Molecule `COC(=O)[C@]1(Cc2ccccc2N=[N+]=[N-])N=C(c2ccc(OCCCO)cc2)O[C@@H]1c1ccccc1CN=[N+]=[N-]` had a z-score of -1.76.
Regarding `COc1cccc(C)c1NC(=O)O[C@H]1[C@H](OC(=O)Nc2ccccc2)[C@@H](OC(=O)Nc2ccccc2)[C@@H](OC)O[C@@H]1CO`, the z-score is -0.702.
The same measure for `COCCCNC(=O)[C@@]1(c2ccc([N+](=O)[O-])cc2)CC(=O)N(C2CCCCC2)[C@@H]1c1ccc(CO)cc1I`: 2.88.
